Data taken from PubChem BioAssay AID686978 (National Center for Advancing Translational Sciences (NCATS), 2013).
The whole screen tested about 420,000 compounds, of which about 64,000 (15%) were called active. Not shown: some 27% with an inconclusive outcome. Calls follow the shape of the dose curve; as a rule, active = well fitted inhibition curve with a large enough effect; inconclusive = small, poorly fitted or top-dose-only effect; inactive = flat fitted curve, though single readings scatter. Only a sample is shown. A call without a number means that no potency is given here. Peptide text beside a SMILES is read from it.

Assay: qHTS for Inhibitors of human tyrosyl-DNA phosphodiesterase 1 (TDP1): qHTS in cells in absence of CPT; also: nearly all actives have a fitted effect of over 55% in size
Conditions: DT40 Tdp1-/- hTDP1 cells, no CPT, ATP luminescence, 48 h; activity change, negative = growth inhibition: at 46.2 µM (top of the series)
How it was run: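 Growth of hTDP1-complemented DT40 Tdp1-knockout cells is measured by ATP luminescence after at least 48 hr compound exposure at 37 °C, with DMSO substituting for the 20 nM CPT used in the parallel screen.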
Potency is read from the fitted curve at half-maximal effect.

| SMILES | Potency |
| --- | --- |
| CC(NC(=O)COC(=O)c1cc(=O)[nH]c2ccccc12)c1ccccc1 (centres undefined) | inactive |
| COc1cccc(CNC(C)C(=O)Nc2ccc(S(=O)(=O)N3CCCC3)cc2)c1 (centres undefined) | inactive |
| COc1cc(C)c(Cl)cc1S(=O)(=O)n1ccnc1 | inactive |
| Cc1ccc2cccc(O)c2[n+]1[O-] | inactive |
| Cc1sc(NC(=O)C2=COCCO2)c(C#N)c1C | inactive |
| Cn1ncc2c(Nc3cccc4ccccc34)ncnc21 | inactive |
| COc1ccc(/C=N/N=C2/C(=O)Nc3ccccc32)cc1O | inactive |
| O=C(COc1ccccc1F)Nc1nc(-c2ccccn2)cs1 | 4.61 µM (active) |
| C[N+](C)(C)CCNC(=O)c1c(O)c2c([nH]c1=O)CCCC2 | inactive |
| Cc1ccc(CNC(=O)Cc2cn(C)c3ccccc23)cc1 | inactive |
| CCOC(=O)c1cc2ccccc2nc1C | inactive |
| O=S(=O)(Nc1n[nH]c(C(F)(F)F)n1)c1ccccc1 | inactive |
| Cc1ccc2[nH]c(=O)c(COC(=O)c3ccccn3)cc2c1 | inactive |
| Cc1ccc(C)c2[nH]c(=O)c(CCNC(=O)c3cccs3)cc12 | inactive |
| CCOc1cccc(/C(O)=C2/C(=O)C(=O)N(CCOC)C2c2ccncc2)c1 (centres undefined) | inactive |
| CC(NC(=O)COc1ccc(-c2ccccc2)cc1)C1CCCO1 (centres undefined) | 11.6 µM (active) |
| CC(=O)Oc1ccc(-c2nc3c(C)cccc3c(=O)o2)cc1 | inactive |
| CCCc1nc2c(c(=O)c3ccccc3n2C)c(=O)n1C1CCCCCC1 | 16.4 µM (active) |
| Cc1ccc(S(=O)(=O)N2CCC(C(=O)OCC(=O)N3CC(=O)Nc4ccccc43)CC2)cc1 | inactive |
| Cc1cc(Cl)c(S(=O)(=O)N(C)C)cc1OCC(N)=O | inactive |
| CCN1C(=O)[C@H]2[C@@H](c3ccc(C)cc3)N3C(=O)N(c4cccc(Br)c4)C(=O)[C@@]3(CC)[C@H]2C1=O | inactive |
| CCC(c1nnnn1Cc1ccco1)N(CCc1ccccc1)Cc1cc2ccc(OC)cc2[nH]c1=O (centres undefined) | 29.1 µM (active) |
| CC(=O)Nc1ccc(NC(=O)CSc2ncnc3c2cnn3Cc2ccccc2)cc1 | inactive |
| Cc1cccc(N2CCN(C(=O)c3cc4c(=O)oc5ccccc5c4s3)CC2C)c1 (centres undefined) | inactive |
| CS(=O)(=O)N1CCC2(CC1)CN(Cc1ccccc1)C2 | inactive |
| COc1cccc(Cn2c(=O)c(-c3cc(F)cc(F)c3)nc3cnc(OC)nc32)c1 | 0.116 µM (active) |
| COc1ccc(C(=O)N[C@H](C(=O)NCc2ccccc2)C(C)C)cc1 | inactive |

| SMILES | Potency |
| --- | --- |
| COC(=O)c1sc(C(F)(F)F)c(-c2ccccc2)c1S(=O)(=O)N(C)C | inactive |
| CCOC(=O)c1c(-n2cnnn2)sc(C)c1C | inactive |
| COc1ccc(C2CC(=O)Oc3ccc(C(C)(C)C)cc32)cc1 (centres undefined) | inactive |
| CCCCNC(=O)c1c[nH]c2ccc(S(=O)(=O)Nc3ccc(OCC)cc3)cc2c1=O | inactive |
| CC(NC(=O)COc1cccnc1[N+](=O)[O-])c1ccc(Cl)cc1Cl (centres undefined) | inactive |
| Cn1c(=O)c2c(nc(CN3CCOCC3)n2Cc2ccccc2)n(C)c1=O | inactive |
| CN(CCO)c1ccc(/C=N/Nc2nncc3ccccc23)cc1 | 14.6 µM (active) |
| O=C(c1ccc2c(c1)N(Cc1ccc(F)cc1)C(=O)CS2)N1CCOCC1 | inactive |
| Cc1nn(-c2ccccc2)c(Cl)c1C(=O)Nc1ccccc1 | inactive |
| Cc1ccc(S(=O)(=O)N(CCCN(C)C)Cc2ccc3c(c2)OCO3)cc1 | inactive |
| C/C=C(/C)C(=O)Nc1cccc(C2=NOC3(C2)C[C@@H](C(N)=O)N(C(=O)C2(C)CC2)C3)c1 (some centres undefined) | inactive |
| N#C[C@]1(S(=O)(=O)c2ccccc2)C[C@@H]2ON=C(c3cccc(Br)c3)[C@@H]2C1 | 6.51 µM (active) |
| CCn1nc(C)c(NC(=O)/C=C/c2ccc(OC)c(COc3ccc(Br)cc3)c2)c1C | 20.6 µM (active) |
| COc1cc(OC)cc(-c2nc3nc(C)c(CCC(=O)Nc4ccccc4)c(C)n3n2)c1 | 29.1 µM (active) |
| CCN=C1SC(CC(=O)Nc2ccc(C)cc2)C(=O)N1CC (centres undefined) | inactive |
| COCCNC(=O)c1ccc(N2CCC3(CC2)OCCO3)c([N+](=O)[O-])c1 | inactive |
| COC(=O)CNC(=O)C(CCSC)NC(C)=O (centres undefined) (HELM PEPTIDE1{[ac].[CSCCC(N[*:1])C(=O)[*:2]].G.[CO[*:1]]}$$$$V2.0) | inactive |
| Cc1ccc(OCC(=O)NNC(=S)NCc2ccccc2)cc1 | inactive |
| O=C(NCCC1=CCCCC1)c1ccc2c(c1)N(Cc1ccccc1F)C(=O)c1ccccc1S2(=O)=O | 16.4 µM (active) |
| Cc1cccc(NC(=O)Cn2cc(S(=O)(=O)Cc3ccccc3Cl)c3ccccc32)c1 | 20.6 µM (active) |
| CCCOc1ccc(/C(O)=C2/C(=O)C(=O)N(CCN(C)C)C2c2ccc(OC)c(OC)c2)cc1 (centres undefined) | inactive |
| O=C(Nc1ccccc1Cl)Nn1cnnc1 | inactive |
| NC(=S)N/N=C/c1ccc([N+](=O)[O-])cc1 | inactive |
| NC(N)=NCCCc1cn(CC(=O)N2CCNCC2)nn1 | inactive |
| COc1ccc(S(=O)(=O)NCC2CCCN(C(=O)c3occc3C)C2)cc1 (centres undefined) | inactive |
| COc1ccc(/C=N/NC(=O)c2ccc(Cl)cc2)cc1COC(C)=O | inactive |
| O=Cc1c(Nc2ccccc2Cl)nc2ccccn2c1=O | inactive |
